# Measured values published in PMC7862700, “An all-to-all approach to the identification of sequence-specific readers for epigenetic DNA modifications on cytosine”.
# Experiments:
# Test in all cases: DAPPL (digital affinity profiling via proximity ligation, sequencing); 10 mM Tris-HCl pH 7.5, 50 mM NaCl, 1 mM DTT, 4% glycerol, room temperature, 30 min; GST-TFs on glutathione beads, 16-mer random dsDNA library, 0.1% formaldehyde crosslink after washing; high values mean tight binding
# ETV5 = ETV5 (Homo sapiens, UniProt P41161 1-510); conditions: protein: recombinant; tags: N-terminal GST; dsDNA, one strand shown
# Sequence of ETV5 (P41161 whole entry, the tested form may be a part): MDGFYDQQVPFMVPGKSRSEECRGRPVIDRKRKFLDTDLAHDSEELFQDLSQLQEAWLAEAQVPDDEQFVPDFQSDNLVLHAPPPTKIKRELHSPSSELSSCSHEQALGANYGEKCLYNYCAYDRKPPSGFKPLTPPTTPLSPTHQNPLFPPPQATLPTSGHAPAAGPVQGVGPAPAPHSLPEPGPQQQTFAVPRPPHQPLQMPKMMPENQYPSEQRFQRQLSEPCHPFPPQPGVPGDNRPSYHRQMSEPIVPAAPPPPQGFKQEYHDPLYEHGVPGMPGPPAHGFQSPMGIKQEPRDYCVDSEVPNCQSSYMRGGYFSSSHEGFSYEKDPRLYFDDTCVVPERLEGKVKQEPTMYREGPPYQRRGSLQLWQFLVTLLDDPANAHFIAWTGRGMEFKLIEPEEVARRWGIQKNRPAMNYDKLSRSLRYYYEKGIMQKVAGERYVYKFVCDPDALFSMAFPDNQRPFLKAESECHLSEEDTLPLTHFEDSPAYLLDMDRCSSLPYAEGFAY
# Method in brief: (§1)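 Pools of DNA-barcoded human transcription factors, expressed in yeast as GST fusions on glutathione beads and combined with a tag-only sample, were incubated with 200 nmole of a 16-mer random double-stranded DNA library. Incubation took 30 min at room temperature in Tris/NaCl/DTT/glycerol buffer and was followed by washing, 0.1% formaldehyde crosslinking, proximity ligation (BsaI/T4 ligase, 1 h, 37 °C), PCR amplification and sequencing on an Illumina NextSeq500. Binding signal is the ratio of a hexamer's read frequency for a factor to its frequency for the tag-only sample.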
# HSF1 = HSF1 (Homo sapiens, UniProt Q00613 1-529); conditions: protein: recombinant; tags: N-terminal GST; chain copies: 3; dsDNA, one strand shown
# Sequence of HSF1 (Q00613 whole entry): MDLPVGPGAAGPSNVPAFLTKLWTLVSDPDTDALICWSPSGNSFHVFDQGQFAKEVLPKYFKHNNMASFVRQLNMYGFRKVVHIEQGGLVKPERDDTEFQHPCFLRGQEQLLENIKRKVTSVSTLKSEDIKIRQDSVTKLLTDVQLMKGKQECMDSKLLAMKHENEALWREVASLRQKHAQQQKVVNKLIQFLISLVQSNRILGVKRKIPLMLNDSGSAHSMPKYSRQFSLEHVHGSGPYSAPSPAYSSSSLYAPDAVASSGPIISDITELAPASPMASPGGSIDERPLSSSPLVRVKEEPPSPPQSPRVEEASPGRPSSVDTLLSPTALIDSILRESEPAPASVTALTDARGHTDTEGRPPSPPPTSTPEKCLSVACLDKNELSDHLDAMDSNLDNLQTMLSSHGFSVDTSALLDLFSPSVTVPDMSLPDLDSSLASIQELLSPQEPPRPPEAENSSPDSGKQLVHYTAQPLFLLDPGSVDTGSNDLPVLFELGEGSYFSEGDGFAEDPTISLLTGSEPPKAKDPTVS
# Method in brief: as §1
# SPIC = target: T1, SPIC (Homo sapiens, UniProt Q8N5J4 1-248); conditions: protein: recombinant; tags: N-terminal GST; dsDNA, one strand shown
# T1 sequence: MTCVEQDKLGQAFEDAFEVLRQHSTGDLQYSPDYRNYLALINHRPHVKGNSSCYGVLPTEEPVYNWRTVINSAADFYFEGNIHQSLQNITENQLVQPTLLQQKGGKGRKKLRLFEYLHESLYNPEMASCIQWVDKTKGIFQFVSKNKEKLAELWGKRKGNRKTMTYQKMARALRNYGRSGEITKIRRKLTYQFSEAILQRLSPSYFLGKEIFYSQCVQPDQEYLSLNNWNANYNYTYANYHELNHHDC
# Method in brief: as §1
# ELF4 = ELF4 (Homo sapiens, UniProt Q99607 1-663); conditions: protein: recombinant; tags: N-terminal GST; dsDNA, one strand shown
# Sequence of ELF4 (Q99607 whole entry): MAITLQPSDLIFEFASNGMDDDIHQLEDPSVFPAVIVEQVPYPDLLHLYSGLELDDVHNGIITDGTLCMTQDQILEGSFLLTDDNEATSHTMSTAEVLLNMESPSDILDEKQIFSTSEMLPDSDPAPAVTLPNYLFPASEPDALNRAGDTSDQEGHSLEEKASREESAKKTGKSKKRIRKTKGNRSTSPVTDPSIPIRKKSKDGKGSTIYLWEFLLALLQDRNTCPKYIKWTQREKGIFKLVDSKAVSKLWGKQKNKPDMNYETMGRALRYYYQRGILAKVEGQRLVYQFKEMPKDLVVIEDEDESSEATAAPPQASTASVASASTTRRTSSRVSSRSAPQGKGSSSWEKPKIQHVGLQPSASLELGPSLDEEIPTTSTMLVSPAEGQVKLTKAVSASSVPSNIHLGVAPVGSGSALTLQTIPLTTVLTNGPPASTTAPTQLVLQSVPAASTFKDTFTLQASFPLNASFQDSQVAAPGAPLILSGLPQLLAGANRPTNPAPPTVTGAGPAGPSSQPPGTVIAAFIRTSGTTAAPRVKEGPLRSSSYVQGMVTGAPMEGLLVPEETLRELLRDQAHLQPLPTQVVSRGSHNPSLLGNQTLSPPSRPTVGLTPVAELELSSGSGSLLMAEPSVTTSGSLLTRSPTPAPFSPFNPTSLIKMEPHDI
# Method in brief: as §1
# ELK4 = target: T2, ELK4 (Homo sapiens, UniProt P28324-2 1-405); conditions: protein: recombinant; tags: N-terminal GST; dsDNA, one strand shown
# T2 sequence: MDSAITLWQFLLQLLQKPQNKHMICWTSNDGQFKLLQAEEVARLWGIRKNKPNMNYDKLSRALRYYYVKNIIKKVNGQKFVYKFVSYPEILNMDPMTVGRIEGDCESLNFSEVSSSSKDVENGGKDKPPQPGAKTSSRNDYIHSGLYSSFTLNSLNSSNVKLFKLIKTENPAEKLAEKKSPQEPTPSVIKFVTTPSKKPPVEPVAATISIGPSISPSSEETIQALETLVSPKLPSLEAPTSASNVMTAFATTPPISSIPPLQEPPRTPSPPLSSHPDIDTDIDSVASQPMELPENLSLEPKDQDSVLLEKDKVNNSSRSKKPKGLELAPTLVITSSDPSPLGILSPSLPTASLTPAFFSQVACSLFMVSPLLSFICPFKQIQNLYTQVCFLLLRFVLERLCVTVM
# Method in brief: as §1
# ETV2 = target: T3, ETV2 (Homo sapiens, UniProt O00321 1-342); conditions: protein: recombinant; tags: N-terminal GST; dsDNA, one strand shown
# T3 sequence: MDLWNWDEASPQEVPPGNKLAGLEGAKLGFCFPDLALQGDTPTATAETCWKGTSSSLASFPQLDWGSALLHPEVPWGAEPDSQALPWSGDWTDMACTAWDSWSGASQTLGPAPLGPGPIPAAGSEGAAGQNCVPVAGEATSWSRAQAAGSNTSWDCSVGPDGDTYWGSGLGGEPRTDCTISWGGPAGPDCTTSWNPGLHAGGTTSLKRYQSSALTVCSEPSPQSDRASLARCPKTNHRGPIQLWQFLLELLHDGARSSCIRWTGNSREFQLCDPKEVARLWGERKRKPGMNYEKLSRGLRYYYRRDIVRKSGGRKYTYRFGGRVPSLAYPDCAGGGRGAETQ
# Method in brief: as §1
# ELF3 = target: T4, ELF3 (Homo sapiens, UniProt P78545 1-371); conditions: protein: recombinant; tags: N-terminal GST; dsDNA, one strand shown
# T4 sequence: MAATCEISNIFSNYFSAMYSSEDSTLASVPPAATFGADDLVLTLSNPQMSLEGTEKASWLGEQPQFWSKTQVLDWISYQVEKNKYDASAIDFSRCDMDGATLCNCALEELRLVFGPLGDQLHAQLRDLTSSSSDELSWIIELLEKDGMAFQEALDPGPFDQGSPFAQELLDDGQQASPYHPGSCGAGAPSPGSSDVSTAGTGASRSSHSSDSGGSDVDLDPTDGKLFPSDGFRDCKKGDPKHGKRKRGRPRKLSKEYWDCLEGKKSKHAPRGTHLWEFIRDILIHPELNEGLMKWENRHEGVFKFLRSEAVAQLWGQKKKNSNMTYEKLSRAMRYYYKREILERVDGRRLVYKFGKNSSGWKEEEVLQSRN
# Method in brief: as §1
# CRX = CRX (Homo sapiens, UniProt O43186 1-299); conditions: protein: recombinant; tags: N-terminal GST; dsDNA, one strand shown
# Sequence of CRX (O43186 whole entry): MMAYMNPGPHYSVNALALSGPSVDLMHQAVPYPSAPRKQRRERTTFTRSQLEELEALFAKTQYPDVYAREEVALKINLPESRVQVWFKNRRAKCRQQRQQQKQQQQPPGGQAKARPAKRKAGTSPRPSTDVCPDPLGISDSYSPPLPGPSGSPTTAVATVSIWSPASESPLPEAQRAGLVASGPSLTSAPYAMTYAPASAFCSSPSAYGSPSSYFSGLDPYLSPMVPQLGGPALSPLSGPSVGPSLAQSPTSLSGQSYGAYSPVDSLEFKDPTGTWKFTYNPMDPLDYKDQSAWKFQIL
# Method in brief: as §1
# ETV1 = ETV1 (Homo sapiens, UniProt P50549 1-477); conditions: protein: recombinant; tags: N-terminal GST; dsDNA, one strand shown
# Sequence of ETV1 (P50549 whole entry): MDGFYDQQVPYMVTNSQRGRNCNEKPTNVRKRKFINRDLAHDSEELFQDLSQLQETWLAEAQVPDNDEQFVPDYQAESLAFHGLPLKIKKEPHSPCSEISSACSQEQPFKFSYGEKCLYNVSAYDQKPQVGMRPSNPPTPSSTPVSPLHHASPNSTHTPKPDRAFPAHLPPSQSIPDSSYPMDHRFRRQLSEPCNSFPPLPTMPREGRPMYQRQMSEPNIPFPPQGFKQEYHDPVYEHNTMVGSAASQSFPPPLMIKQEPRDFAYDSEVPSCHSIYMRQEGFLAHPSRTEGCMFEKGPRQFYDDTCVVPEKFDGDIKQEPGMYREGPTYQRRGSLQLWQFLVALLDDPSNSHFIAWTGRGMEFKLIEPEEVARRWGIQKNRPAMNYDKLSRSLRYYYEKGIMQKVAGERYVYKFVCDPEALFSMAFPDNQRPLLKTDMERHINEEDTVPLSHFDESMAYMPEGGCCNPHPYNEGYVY
# Method in brief: as §1
sequence,measurement,setting,value
TATCAG,binding signal,ETV5,"1.14 fold enrichment (6-mer frequency, TF over GST control)"
same,binding signal,HSF1,"1.11 fold enrichment (6-mer frequency, TF over GST control)"
same,binding signal,SPIC,"1.03 fold enrichment (6-mer frequency, TF over GST control)"
same,binding signal,ELF4,"1.18 fold enrichment (6-mer frequency, TF over GST control)"
same,binding signal,ELK4,"1.35 fold enrichment (6-mer frequency, TF over GST control)"
same,binding signal,ETV2,"1.01 fold enrichment (6-mer frequency, TF over GST control)"
same,binding signal,ELF3,"1.09 fold enrichment (6-mer frequency, TF over GST control)"
same,binding signal,CRX,"1.47 fold enrichment (6-mer frequency, TF over GST control)"
same,binding signal,ETV1,"1.14 fold enrichment (6-mer frequency, TF over GST control)"
